This note sets out measurements from PubChem BioAssay (NCI).

Compounds without any hit were thinned out: in the full panel of roughly 79,000, 15% have a hit. Unmarked numbers belong to inactive results. Calls of active or inactive are those of the source. Cut-off read from the data, not from the text of the source: active = growth inhibition above about 70%; inactive = the rest.

Assay [1] can be described thus: NCI Yeast Anticancer Drug Screen. Data for the rad50 strain (AID 155).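 Note: 0% = growth of vehicle-only cultures of the same strain.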 As to conditions: S. cerevisiae rad50 strain growth inhibition, stronger effect = higher value. A digest of the protocol:
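Cells are treated with compound, grown, and their growth is then scored against vehicle-only cultures of the same repair-deficient yeast strain.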

The nature of assay [2]: NCI Yeast Anticancer Drug Screen. Data for the mec2-1 strain (AID 157). The following applies: S. cerevisiae mec2-1 strain, stronger effect = higher value. An outline of the steps:
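mec2-1 yeast strain, carrying an alteration in DNA damage repair or cell cycle control, was exposed to compounds; growth inhibition was measured relative to vehicle-treated controls.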

Assay [3] can be described thus: NCI Yeast Anticancer Drug Screen. Data for the sgs1 mgt1 strain (AID 161).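 Note: 0% = growth of cultures given vehicle only.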 As to conditions: S. cerevisiae sgs1 mgt1 strain, stronger effect = higher value. An outline of the steps: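 Percent growth inhibition was derived by comparing compound-exposed mutant yeast with vehicle-exposed cultures. The strain carries alterations in DNA damage repair.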
A short description of assay [4]: NCI Yeast Anticancer Drug Screen. Data for the cln2 rad14 strain (AID 165).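 Note: 0% = growth equal to vehicle treated cultures.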 As to conditions: S. cerevisiae cln2 rad14 strain, stronger effect = higher value. A digest of the protocol: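 Yeast carrying cln2 and rad14 alterations (cell cycle control and DNA damage repair) were exposed to compounds. Growth inhibition was measured against vehicle-treated controls.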
A short description of assay [5]: NCI Yeast Anticancer Drug Screen. Data for the bub3 strain (AID 167). As to conditions: S. cerevisiae bub3 mutant strain, stronger effect = higher value. An outline of the steps: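 Part of a panel of yeast mutants defective in DNA damage repair or cell cycle regulation. Each strain is grown with compound, and inhibition is calculated relative to solvent-treated cultures.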

Assay [6] in a line: NCI Yeast Anticancer Drug Screen. Data for the mlh1 rad18 strain (AID 175). The following applies: S. cerevisiae mlh1 rad18 strain growth inhibition, stronger effect = higher value. A digest of the protocol:
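Growth inhibition of the yeast strain was measured after compound exposure and expressed relative to vehicle-treated controls. The strain carries defined defects in DNA damage repair.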

Setting [7] is: at 5.0 µM (retest, dose inferred, filed as 0.5).
[8] abbreviates: at 50.0 µM (retest, dose inferred, filed as 5.0).

As for `CCOC(=O)C(NC(C)=O)[CH](c1ccccc1)[Sn]([c]1ccccc1)([c]1ccccc1)[c]1ccccc1` (configuration not stated), the growth inhibition was 3% in assay [1] (setting [7]); 92% (active) in assay [1] (setting [8]); 94.4% (active) in assay [1] (at 50.0 µM); -7% in assay [2] (setting [7]); 96% (active) in assay [2] (setting [8]); 97.5% (active) in assay [2] (at 50.0 µM). The growth inhibition in assay [3] (setting [7]) is -10%; in assay [3] (setting [8]), 95% (active); in assay [3] (at 50.0 µM), 99.1% (active); in assay [4] (setting [7]) it was -19%; in assay [4] (setting [8]), 92% (active); in assay [4] (at 50.0 µM), 94% (active). Besides, the growth inhibition in assay [5] (setting [7]) is -13%; in assay [5] (setting [8]) it was 96% (active); in assay [5] (at 50.0 µM) it was 96.2% (active); in assay [6] (setting [7]) it was 2%; in assay [6] (setting [8]), 95% (active); in assay [6] (at 50.0 µM) it was 96.7% (active).
`NS(=O)(=O)c1ccc(Nc2c3ccccc3nc3c(C(=O)NC(CO)(CO)CO)cccc23)cc1`: the growth inhibition in assay [1] (setting [7]) is -14%; in assay [1] (setting [8]), 24%; in assay [1] (at 50.0 µM), 18.9%; in assay [2] (setting [7]), -11%; in assay [2] (setting [8]) it was -10%; in assay [2] (at 50.0 µM) it was -1%. For the same compound, the growth inhibition was -5% in assay [3] (setting [7]); -13% in assay [3] (setting [8]); 15.3% in assay [3] (at 50.0 µM); 25% in assay [4] (setting [7]); -10% in assay [4] (setting [8]); 45.5% in assay [4] (at 50.0 µM). The growth inhibition in assay [5] (setting [7]) was -9%; in assay [5] (setting [8]), -8%; in assay [5] (at 50.0 µM), 12.9%; in assay [6] (setting [7]) it was -14%; in assay [6] (setting [8]) it was 9%; in assay [6] (at 50.0 µM) it was 15.9%.
Turning to `CCCCNCc1c(O)ccc2ccccc12`, the growth inhibition in assay [1] (setting [7]) is 14%; in assay [1] (setting [8]), 99% (active); in assay [1] (at 50.0 µM), 99.1% (active); in assay [2] (setting [7]) it was 3%; in assay [2] (setting [8]), 99% (active); in assay [2] (at 50.0 µM), 99.2% (active). For the same compound, the growth inhibition in assay [3] (setting [7]) is 17%; in assay [3] (setting [8]), 99% (active); in assay [3] (at 50.0 µM), 99.1% (active); in assay [4] (setting [7]) it was 10%; in assay [4] (setting [8]), 98% (active); in assay [4] (at 50.0 µM), 95.8% (active). The growth inhibition in assay [5] (setting [7]) was 21%; in assay [5] (setting [8]), 99% (active); in assay [5] (at 50.0 µM), 99% (active); in assay [6] (setting [7]), 36%; in assay [6] (setting [8]), 99% (active); in assay [6] (at 50.0 µM), 99.2% (active).
For the compound `CCOC(=O)c1sc2c(c1O)c(=O)n(-c1ccccc1)c(=S)n2-c1ccccc1`, the growth inhibition is 84% (active) in assay [1] (setting [7]); 98% (active) in assay [1] (setting [8]); 95.7% (active) in assay [1] (at 50.0 µM); 90% (active) in assay [2] (setting [7]); 98% (active) in assay [2] (setting [8]); 95.8% (active) in assay [2] (at 50.0 µM). In addition, the growth inhibition in assay [3] (setting [7]) is 83% (active); in assay [3] (setting [8]), 98% (active); in assay [3] (at 50.0 µM), 95.5% (active); in assay [4] (setting [7]) it was 86% (active); in assay [4] (setting [8]) it was 98% (active); in assay [4] (at 50.0 µM) it was 85.3% (active). For the same compound, the growth inhibition in assay [5] (setting [7]) is 47%; in assay [5] (setting [8]) it was 97% (active); in assay [5] (at 50.0 µM), 95.2% (active); in assay [6] (setting [7]), 92% (active); in assay [6] (setting [8]), 98% (active); in assay [6] (at 50.0 µM) it was 95% (active).
Consider `O=c1c(-c2ccccc2)c(-c2ccccc2)c1=O`, for which the growth inhibition is -98% in assay [1] (setting [7]); 84% (active) in assay [1] (setting [8]); 97.7% (active) in assay [1] (at 50.0 µM); -37% in assay [2] (setting [7]); 89% (active) in assay [2] (setting [8]); 96.2% (active) in assay [2] (at 50.0 µM). The growth inhibition in assay [3] (setting [7]) was -36%; in assay [3] (setting [8]), 77% (active); in assay [3] (at 50.0 µM), 63.1%; in assay [4] (setting [7]), -49%; in assay [4] (setting [8]) it was 76% (active); in assay [4] (at 50.0 µM) it was 95.3% (active). The growth inhibition in assay [5] (setting [7]) is -38%; in assay [5] (setting [8]) it was 84% (active); in assay [5] (at 50.0 µM), 96.8% (active); in assay [6] (setting [7]), -85%; in assay [6] (setting [8]), 69%; in assay [6] (at 50.0 µM), 85.5% (active).
On to `NC(Cc1ccc(O)cc1O)C(=O)O` (configuration not stated), for which the growth inhibition in assay [1] (setting [7]) was 0%; in assay [1] (setting [8]) it was 2%; in assay [1] (at 50.0 µM), 7.7%; in assay [2] (setting [7]), 0%; in assay [2] (setting [8]), -1%; in assay [2] (at 50.0 µM) it was 31%. The growth inhibition in assay [3] (setting [7]) was -1%; in assay [3] (setting [8]), -4%; in assay [3] (at 50.0 µM), -7%; in assay [4] (setting [7]) it was 2%; in assay [4] (setting [8]), -2%; in assay [4] (at 50.0 µM), 74.9% (active). Further, the growth inhibition is 5% in assay [5] (setting [7]); -4% in assay [5] (setting [8]); 3.55% in assay [5] (at 50.0 µM); -1% in assay [6] (setting [7]); -1% in assay [6] (setting [8]); 16.4% in assay [6] (at 50.0 µM).
Take `O=C(c1ccccc1)c1ccc(Br)cc1O`: the growth inhibition in assay [1] (setting [7]) was -3%; in assay [1] (setting [8]), 21%; in assay [1] (at 50.0 µM), 57%; in assay [2] (setting [7]), -9%; in assay [2] (setting [8]), 12%; in assay [2] (at 50.0 µM) it was 21.9%. The growth inhibition in assay [3] (setting [7]) was -4%; in assay [3] (setting [8]) it was 33%; in assay [3] (at 50.0 µM), 31.8%; in assay [4] (setting [7]) it was -5%; in assay [4] (setting [8]) it was 9%; in assay [4] (at 50.0 µM) it was 28.1%. The growth inhibition was -12% in assay [5] (setting [7]); -11% in assay [5] (setting [8]); 38.1% in assay [5] (at 50.0 µM); 1% in assay [6] (setting [7]); 8% in assay [6] (setting [8]); 68.8% in assay [6] (at 50.0 µM).
For the compound `O=C(CC(=O)c1cccnc1)c1cccnc1`, the growth inhibition in assay [1] (setting [7]) was 6%; in assay [1] (setting [8]) it was 98% (active); in assay [1] (at 50.0 µM), 98.8% (active); in assay [2] (setting [7]), 9%; in assay [2] (setting [8]), 98% (active); in assay [2] (at 50.0 µM), 98% (active). In addition, the growth inhibition was 7% in assay [3] (setting [7]); 98% (active) in assay [3] (setting [8]); 98.5% (active) in assay [3] (at 50.0 µM); 5% in assay [4] (setting [7]); 98% (active) in assay [4] (setting [8]); 76.7% (active) in assay [4] (at 50.0 µM). In addition, the growth inhibition in assay [5] (setting [7]) is 8%; in assay [5] (setting [8]), 98% (active); in assay [5] (at 50.0 µM) it was 97.7% (active); in assay [6] (setting [7]), 7%; in assay [6] (setting [8]) it was 98% (active); in assay [6] (at 50.0 µM), 99% (active).
Turning to `O=[N+]([O-])/C(C(Cl)=C(Cl)Cl)=C(/Nc1ccccc1)SCc1ccccc1`, the growth inhibition in assay [1] (setting [7]) was 32%; in assay [1] (setting [8]) it was 100% (active); in assay [1] (at 50.0 µM) it was 12.3%; in assay [2] (setting [7]) it was 32%; in assay [2] (setting [8]) it was 100% (active); in assay [2] (at 50.0 µM), 26.1%. Besides, the growth inhibition in assay [3] (setting [7]) was 13%; in assay [3] (setting [8]) it was 99% (active); in assay [3] (at 50.0 µM), 18.9%; in assay [4] (setting [7]), 21%; in assay [4] (setting [8]) it was 97% (active); in assay [4] (at 50.0 µM) it was 14.6%. The growth inhibition in assay [5] (setting [7]) was 28%; in assay [5] (setting [8]) it was 94% (active); in assay [5] (at 50.0 µM), 43.4%; in assay [6] (setting [7]), 38%; in assay [6] (setting [8]), 100% (active); in assay [6] (at 50.0 µM), 50.6%.
